Among the data in PubChem BioAssay (NCI) are growth values, retold here.

The panel holds about 83,000 compounds, 20% with a hit somewhere; the sample as a whole holds those more often.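 Plates (96-well) were seeded with cells, treated with compound at one concentration, and incubated for 48 hours before percent growth was determined.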 Unmarked numbers belong to inactive results. Active and inactive are the calls of the source. Rule for the calls: active = growth percent below 10; inactive = the rest.

Holding throughout (test): NCI-60 one-dose screen, 48 h (100 = growth as untreated, 0 = no growth, -100 = all killed)
Common to all, as to conditions: 10 µM unless noted

The test system of assay [1] is NCI-H23 lung.
The test system of assay [2] is NCI-H226 lung.
For assay [3], the system named is HOP-62 NSCLC.
The test system of assay [4] is NCI-H460 lung.
The test system of assay [5] is HOP-92 NSCLC.
The subject of assay [6] is NCI-H522 lung.
In assay [7] the test system is A549/ATCC NSCLC.
In assay [8] the test system is 786-0 renal.
Assay [9] concerns COLO 205 colon.
Assay [10] concerns DU-145 prostate.
Assay [11] deals with K-562 leukemia.
Assay [12] deals with MALME-3M melanoma.
The test system of assay [13] is MDA-MB-231 breast.
Assay [14] has as its system RXF 393 renal.
The subject of assay [15] is SF-268 CNS.
Assay [16] deals with SF-539 CNS.
The test system of assay [17] is UACC-257 melanoma.
Assay [18] deals with M14 melanoma.
The test system of assay [19] is SF-295 CNS.

In the case of `Cc1nn(-c2ccc(Cl)cc2)c(=O)n1CCN1CCOCC1`, the growth is 64.5% in assay [1]; 79.4% in assay [2]; 33.8% in assay [3]; 41.7% in assay [4]; 30.1% in [5]; 69% in assay [6]. Moreover, the growth in [7] is 56.4%; in assay [8] it was 59.4%; in [9] it was 107%; in assay [10] it was 78.5%; in [11], 70.1%; in assay [12], 59.1%. Besides, the growth was 57.3% in [13]; 42.1% in [14]; 48.4% in assay [15]; 67% in assay [16]; 73.4% in assay [17]; 69.8% in [18].
Take `COc1cccc(OCC(O)CN2CCN(c3ccccc3)CC2)c1` (stereo unspecified): the growth in [1] is 106%; in assay [2], 106%; in [3], 103%; in assay [4], 114%; in assay [5] it was 129%; in assay [6], 80.3%. Also, the growth was 114% in [7]; 104% in assay [8]; 138% in assay [9]; 116% in [10]; 92.4% in [11]; 145% in assay [12]. Also, the growth was 108% in assay [13]; 163% in assay [14]; 106% in assay [15]; 113% in assay [19]; 100% in assay [16]; 134% in assay [17]. Moreover, the growth in assay [18] is 104%.
Consider `CN1CCN(Cc2ccc(NC(=O)c3cnc(F)c(C#Cc4cnc(N)c5ncccc45)c3)cc2C(F)(F)F)CC1`, for which the growth in [1] is 28.3%; in assay [2], -14.2% (active); in assay [3], 16.6%; in [4], 13.1%; in assay [5] it was -8.06% (active); in assay [6], 30%. The growth in assay [7] is 23.3%; in assay [8], 29.5%; in assay [9], -7.96% (active); in [10], 30.5%; in assay [11], 1.55% (active); in [12], -43.1% (active). Further, the growth was -25.7% (active) in assay [13]; -0.985% (active) in assay [14]; 28.6% in assay [15]; 48.2% in [19]; 9.63% (active) in [16]; 13.5% in assay [17]. The growth in assay [18] is -56.4% (active).
As for `CCN(CC)CCCC(C)Nc1cnc(C(=O)Nc2cc(C)cc3cccnc23)cn1` (stereo unspecified), the growth in assay [1] was 96.3%; in [2], 60.4%; in assay [3], 91.2%; in assay [4], 79.5%; in [5], 51.4%; in assay [6], 96.8%. Moreover, the growth in [7] was 72.8%; in assay [8], 88.2%; in [9], 37%; in [10], 80.7%; in [11], 25.9%; in assay [12] it was 107%. In addition, the growth in assay [13] was 89.2%; in assay [14], 72.3%; in [15] it was 66.1%; in assay [19], 98.9%; in assay [16] it was 86.9%; in [17], 71.7%. Besides, the growth in assay [18] is 98.6%.
On to `c1ccc(-c2[nH]c3ccccc3c2-c2ccccc2)cc1`, for which the growth is 82% in assay [1]; 91.4% in assay [2]; 90% in assay [3]; 82.5% in assay [4]; 8.71% (active) in assay [5]; 91.8% in assay [6]. Moreover, the growth is 84.5% in assay [7]; 83.9% in assay [8]; 107% in assay [9]; 99.7% in assay [10]; 83.4% in assay [11]; 93.9% in assay [12]. Also, the growth in assay [13] is 84.7%; in [14], 149%; in assay [15] it was 106%; in [19], 87.9%; in assay [16], 84.6%; in [17] it was 101%. In [18], the growth is 89.5%.
For `O=C(O)c1cn(-c2ccccc2)nc1-c1ccc(O)cc1`, the growth in [1] was 93.9%; in [2] it was 107%; in assay [3], 92.7%; in [4], 94.7%; in assay [5], 85.5%; in assay [6], 78.6%. Moreover, the growth was 92.4% in [7]; 97.4% in [8]; 109% in assay [9]; 100% in [11]; 105% in assay [12]; 95.7% in [13]. The growth in [14] is 108%; in assay [19], 92.8%; in assay [16] it was 101%; in assay [17] it was 85.1%; in assay [18], 91.8%.
With `Cc1cc(C)c2c(n1)sc1c(Nc3ccc(Cl)cc3Cl)ncnc12`, the growth in [1] is 19%; in [2] it was 36.2%; in assay [3], 2.53% (active); in [4], 9.44% (active); in assay [5] it was 36.2%; in assay [6], 30.5%. Further, the growth is 26.2% in assay [7]; 10.9% in assay [8]; 23.3% in assay [9]; 20.3% in assay [10]; 42.9% in assay [11]; 53.4% in [12]. Besides, the growth is 58.7% in assay [13]; 28.8% in assay [14]; 17.9% in assay [15]; 14.3% in assay [19]; 4.9% (active) in [16]; 36.4% in [17]. In [18], the growth was -34.3% (active).
Take `O=[N+]([O-])c1cccc(N=C(Nc2cccc([N+](=O)[O-])c2)c2ccccc2)c1`: the growth is 86.4% in assay [1]; 91.6% in [2]; 89.9% in [3]; 102% in assay [4]; 47.4% in assay [5]; 59.5% in assay [6]. Further, the growth in assay [7] is 79.9%; in [8], 83.6%; in assay [9] it was 109%; in assay [10], 98.2%; in [11], 45%; in assay [12], 79.7%. Further, the growth was 83.9% in assay [13]; 82% in [14]; 96.6% in [15]; 87.1% in [16]; 92.4% in assay [17]; 85.7% in assay [18].
For `C=CCn1c(SCC(=O)Nc2ccc(C(=O)/C=C/c3ccccc3)cc2)nnc1-c1ccc(OC)c(OC)c1`, the growth in assay [1] was 80.7%; in [2], 85.9%; in assay [3] it was 99.1%; in assay [4], 88.2%; in [5], 82.7%; in assay [6], 68.3%. Moreover, the growth in assay [7] is 61%; in assay [8], 75.6%; in [9], 91.2%; in assay [10], 89.6%; in assay [11], 47.5%; in [12], 105%. The growth is 77.1% in [13]; 85.7% in [14]; 86% in assay [15]; 92.1% in assay [16]; 79.9% in assay [17]; 73.6% in assay [18].
